Assay results published in ChEMBL document CHEMBL5308541, “MAIP: An Open-Source Tool to Enrich High-Throughput Screening Output and Identify Novel, Druglike Molecules with Antimalarial Activity” (ACS Med Chem Lett, 2023).
The campaign covered roughly 4,800 compounds. About 420 (8.8%) showed an effect of 50% or more. The sample holds strong results, similar compounds and a random draw of the others, so the mix is not that of the screen.

Tested on: Plasmodium falciparum
Assay: Confirmatory screen in NF54 nanoGlo assay, in single point, at 2uM, 72h
Format: functional, Erythrocyte
Conditions: timepoint 72 hour

Row | Compound | % Inhibition [%]
1 | Cc1cnccc1NCCNCc1cnc(N2CCCCC2)nc1 | 61
2 | Cc1ccn2cc(-c3ccc(N4CCC(NCc5cccnc5)CC4)cc3)nc2c1 | 60
3 | Cc1cc(N2CC3COCCC3(C(=O)O)C2)nc2ccc(F)cc12 (stereo not given) | -2
4 | Cc1ccccc1-c1cccc(N2CCC(NCC3CCNCC3)CC2)c1 | 99
5 | COc1ccnc(NCCCc2nc(-c3ccncc3)cs2)n1 | 65
6 | CCc1oc2ccccc2c1CNC[C@H](O)c1ccc(Cl)cc1 | 99
7 | Cc1cc(O)c(Cl)cc1-c1cccc2c(N)ccnc12 | 91
8 | CCOc1cc2nccc(N3C[C@H]4CN(C)C[C@H]4C3)c2cc1OCC | 98
9 | Fc1ccc(N2CCC(N[C@@H]3COC4(CCNCC4)C3)CC2)cc1F | 13
10 | CC(C)c1ccc(-c2noc(CCN3CCN(CCCN(C)C)CC3)n2)cc1 | 25
11 | CCCC(=O)NC1COCC1Cc1ccncc1 (stereo not given) | 83
12 | Cc1ccccc1-c1cccc(CNCCCN2CCC[C@H](O)C2)c1 | 12
13 | FC(F)(F)c1ccc(N2CCC[C@H](NC3CCN(Cc4ccco4)CC3)C2)nc1 | 21
14 | Nc1cc(N2CCC(c3nc4cc(F)ccc4[nH]3)CC2)nc(N2CCOCC2)n1 | 39
15 | CN1CCC(N(Cc2ccccc2)C(=O)c2cc3cnccc3[nH]2)CC1 | 61
16 | COc1ccc2c(C)cc(NCCCN3CCC[C@H](C(N)=O)C3)nc2c1 | 87
17 | c1cc(CN2CCN(c3cc(N4CCN(Cc5ccncc5)CC4)ncn3)CC2)ccn1 | 0
18 | Cc1ccc(-c2cccc3c(C(=O)NCCCN4CCC(N5CCCCC5)CC4)cc(C)nc23)cc1 | 98
19 | CCN1CCC[C@H](Nc2cccc(-n3ccnc3)n2)C1 | 33
20 | CN1CCC(N(C)C[C@H](Nc2ncnc3ccccc23)c2ccccc2)CC1 | 99
21 | CN(C[C@H](O)COc1cccc(CNCCCOc2cccnc2)c1)C1CCCCC1 | 30
22 | Clc1ccc2[nH]c3c(c2c1)CCCC3NC1CCN(C2CCOC2)CC1 (stereo not given) | 81
23 | CN(C)CCN1CCC(NC2CCC(O)(c3cccc(Cl)c3)CC2)CC1 (stereo not given) | 30
24 | CN1C(C)(C)CC(NC(=O)c2ccc(-c3cc(-c4cccc(C(F)(F)F)c4)n[nH]3)cc2)CC1(C)C | 45
25 | CCN1C[C@H](Nc2nc(C)nc3sccc23)[C@@H](OC)C1 | 98
26 | CC(C)(C)n1ncc2c(NCc3ccc4cccnc4c3O)ncnc21 | 27
27 | CCN(C)CC1CCN(c2nc(NCCOC)nc(N3CCC(CN(C)CC)C3)n2)C1 (stereo not given) | 1
28 | CN(c1ccccc1)c1ccc(CN2CCN([C@H]3CCNC3)CC2)cc1 | 54

Row | Compound | % Inhibition [%]
29 | Cc1ccc2nc(CCCNC3CCN(c4cc(C)nc(N)n4)CC3)oc2c1 | 29
30 | Cc1noc(-c2ccnc(NC[C@@H](c3ccccn3)N3CCOCC3)c2)n1 | 93
31 | Cc1ccc2[nH]cc(-c3cc(N4CCOCC4)nc(N)n3)c2c1 | 57
32 | CCCN1CCC(N2CC(c3cccnc3)C(c3nc(C4CCCC4)no3)C2)CC1 (stereo not given) | -2
33 | CCN1CCC(N2CCC(C(=O)NCCc3ccc(OC(F)(F)F)cc3)CC2)CC1 | 48
34 | CCCN(CCN1CCN(CC)CC1)c1nc(-c2ccccn2)nc2c1CCC2 | 6
35 | Nc1ccnc2ccc(-c3ccc(C(=O)NCC4CCOCC4)cc3)cc12 | 77
36 | COc1ccc2nc3cc(Cl)ccc3c(O)c2c1 | 57
37 | O=C(Nc1cnc2c(c1)COCC2)c1cc2c(OC(F)(F)F)cccc2[nH]1 | 95
38 | COc1ccc2c(O)c(Br)c(C)nc2c1 | 78
39 | O=C(NCc1ccc(N2CCNCC2)c(F)c1)c1ccc(-c2noc(C(F)(F)F)n2)cc1 | 57
40 | Cc1ocnc1CNC[C@H](O)c1ccc(Cl)c(Cl)c1 | 89
41 | CN1CCN(CCc2ccc(N[C@H]3CCCN(Cc4ccccc4)C3(C)C)cc2)CC1 | 10
42 | COc1ccc(-c2cc(C(=O)Nc3ccc(N4CCN5CCCC5C4)cc3)c3c(C)noc3n2)cc1 (stereo not given) | 41
43 | O=C(NCc1cccc(-c2cccnc2)c1)N[C@H]1CCN(C2CCCCC2)C1 | 48
44 | COc1cc2nc(-c3ccc(F)c4cccnc34)nc(N)c2cc1OC | 98
45 | CN1CCC(N2CCC(NC(=O)c3ccc(S(=O)(=O)N(C)C4CCCCC4)cc3)CC2)CC1 | 44
46 | Cc1ccccc1CN1CCC(CNc2c3c(nc4ccccc24)CCC3)CC1 | 95
47 | CN1CCN(CCCCNC2CC3CCC(C2)N3Cc2ccccc2)CC1 (stereo not given) | 34
48 | Cc1cc(N2CCC(Nc3ccnc4ccncc34)CC2)nc(C)n1 | 9
49 | Oc1ccc(OC(F)(F)F)cc1-c1ccc2nccn2n1 | 83
50 | Cc1cc(NC[C@H](O)COc2ccc(F)cc2)nc2ccccc12 | 76
51 | NCCCCc1c(-c2cccnc2)[nH]c2c(Cl)cc(Cl)cc12 | 55
52 | COc1ccc2cc(-c3cc(N)ccn3)[nH]c2c1 | 55
53 | CCN1CCN([C@H]2CCN(c3ccnc4ccncc34)C2)CC1 | 97
54 | Cc1ccc2nccc(N3CCC(N4CCC(O)CC4)CC3)c2c1 | 10
55 | COCCN1CCC[C@@]2(CCN(c3ccnc4cc(Cl)ccc34)C2)C1 | 99
